Assay results taken from PubChem BioAssay (NCATS).
Inconclusive results are not listed. A call without a number means that no potency is given here. Activity calls are given as the source filed them. Calls come from the whole dose curve; as a rule, active = well fitted curve in the direction sought with a large enough effect; inconclusive = small, poorly fitted or top-dose-only effect, or another doubt; inactive = no such curve, though single readings can be large; an effect the other way counts as inactive or inconclusive.

Experiments:
[1] = P-glycoprotein substrates identified in KB-3-1 adenocarcinoma cell line, qHTS therapeutic library screen (AID 1346986); note: nearly all actives have a fitted effect of over 60% in size;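 note: potency is for cytotoxicity meaning loss of cell viability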
How it was run: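 Dose-response cytotoxicity, KB-3-1 vs P-gp-high KB-8-5-11, no colchicine in assay medium. Read: CellTiter-Glo at 72 h.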

[2] = P-glycoprotein substrates identified in KB-8-5-11 adenocarcinoma cell line, qHTS therapeutic library screen (AID 1346987); note: nearly all actives have a fitted effect of over 65% in size
How it was run: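 In this qHTS, P-gp-rich KB-8-5-11 cells received library compounds across a concentration range. Viability was quantified by luminescence after 72 h at 37 degree C.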
Potency is the fitted concentration of half-maximal effect.

Compound | Potency [1] | Potency [2]
CC1(C)CC[C@]2(C(=O)O)CC[C@]3(C)C(=CCC4[C@@]5(C)C[C@@H](O)[C@H](O)C(C)(C)C5CC[C@]43C)C2C1 (some centres not stated) | inactive | inactive
CC1(C)CCCC2(C)C1C(O)C=C(CO)C2(O)CO (configuration not stated) | inactive | inactive
CC(=O)O[C@H]1[C@@H](O)[C@H](O[C@H]2[C@@H]3C=CO[C@@H](O[C@H]4O[C@@H](CO)[C@H](O)[C@@H](O)[C@@H]4O)[C@@H]3[C@@]3(CO)O[C@@H]23)O[C@@H](C)[C@@H]1OC(=O)/C=C/c1ccccc1 | inactive | inactive
O=C(Nc1c(-c2cccs2)nc2ccccn12)c1ccc(Cl)cc1 | inactive | inactive
CC(C)(O)c1ccc2c(c1)C(O)C[C@H]1[C@](C)(C(=O)O)CCC[C@]21C (some centres not stated) | inactive | inactive
CC/C=C\C/C=C\C/C=C\CCCCCCCC(=O)OCC(O)COC1OC(CO)C(O)C(O)C1O (configuration not stated) | inactive | inactive
N#Cc1c(Oc2ccc(F)c(NC(=O)Cc3cccc(C(F)(F)F)c3)c2)ccc2nc(NC(=O)C3CC3)sc12 | 6.51 µM (active) | 7.31 µM (active)
O=C(c1ccc2nccnc2c1)N1CCCCC1 | inactive | inactive
O=C(O)c1cn(C2CC2)c2cc(N3C[C@@H]4C[C@H]3CN4)c(F)cc2c1=O | inactive | inactive
COc1cc([C@H]2c3cc(O)c(OC)cc3C[C@@H](CO[C@@H]3O[C@H](CO)[C@@H](O)[C@H](O)[C@H]3O)[C@@H]2CO)ccc1O | inactive | inactive
OC1CCC(Nc2ncc3nc(Nc4c(F)cc(F)cc4F)n([C@H]4CCOC4)c3n2)CC1 (some centres not stated) | inactive | inactive
